Assay outcomes: PubChem BioAssay, National Center for Advancing Translational Sciences (NCATS)
Many of the other results were omitted from the sample, so hits are more common in it than they were.
AmpC no deterg – AmpC beta-lactamase inhibition without detergent. P00811. AmpC nitrocefin hydrolysis, absorbance 480 nm, 0.0001% Triton. Potency, µM (titrated, usually from 57.1 µM), most hits filed as inhibitors. actives 0.52% (n = 330,000); note: nearly all actives have a fitted effect of over 20% in size
Target sequence (P00811 whole entry, looked up): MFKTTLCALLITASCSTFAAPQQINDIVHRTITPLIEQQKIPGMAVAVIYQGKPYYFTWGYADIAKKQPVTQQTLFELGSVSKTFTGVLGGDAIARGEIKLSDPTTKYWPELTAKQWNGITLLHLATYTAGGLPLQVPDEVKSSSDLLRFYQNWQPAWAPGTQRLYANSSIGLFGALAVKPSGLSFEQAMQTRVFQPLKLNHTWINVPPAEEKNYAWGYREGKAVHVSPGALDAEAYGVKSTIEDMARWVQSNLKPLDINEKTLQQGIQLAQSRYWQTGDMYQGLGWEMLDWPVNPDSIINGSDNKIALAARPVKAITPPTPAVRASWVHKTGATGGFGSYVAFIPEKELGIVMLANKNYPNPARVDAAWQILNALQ
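20 mM phosphate pH 7.0 + 0.01% (detergent screen) or 0.0001% Triton X-100; 5.3 nM AmpC reagent; cpd preinc 15 min RT; nitrocefin (800 uM stock) to start; A480 q20 s × 4 min; Activity was normalised to no-enzyme and no-compound control wells.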
Shiga toxin inh – Shiga toxin inhibition. Vero cells, Shiga toxin protein synthesis inhibition reporter. inhibition, % at 38.7 µM. actives 9.2% (n = 290,000). AID 2315; in the data active = inhibition mostly above about 28%, no sharp cut-off; inactive = mostly below about 43%
SARS PLP yeast – SARS-CoV PLP inhibition in yeast | S. cerevisiae expressing SARS-CoV PLpro, growth rescue | Potency, µM (highest dose often 32.9 µM), most hits filed as activators | actives 0.19% (n = 330,000) | AID 485353; calls by dose curve; note: nearly all actives have a fitted effect of over 55% in size
AMA1 RON2 block – inhibitors of Plasmodium falciparum AMA1-RON2 interaction. AlphaScreen AMA1-biotinylated RON2 peptide binding. actives 0.2% (n = 360,000). Potency, µM (top dose mostly 58.2 µM), actives largely listed as inhibitors; note: nearly all actives have a fitted effect of over 45% in size
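AMA1 (3D7) with his tag at 25 nM final met compounds first, then biotinylated RON2 peptide at 25 nM; detection used donor plus acceptor beads, 10 µg/mL apiece, read by AlphaScreen after 30 min at room temperature.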
Cycloheximide cs – counter-screen hit for Shiga toxin inhibitors, cycloheximide | max response, % | actives 12% (n = 300,000) | cell reporter, cycloheximide protein synthesis inhibition counterscreen; in the data active = max response mostly above about 13%, no sharp cut-off; inactive = mostly below about 14%; note: read at 38.3 µM for the half of the compounds with a filed dose
AmpC inh detg – inhibitors of E. coli AmpC beta-lactamase with detergent | AmpC hydrolysis of nitrocefin, absorbance 480 nm, 0.01% Triton | actives 0.041% (n = 370,000) | Potency, µM (doses to about 114 µM), most hits filed as inhibitors | P00811 | AID 485294; note: nearly all actives have a fitted effect of over 25% in size
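20 mM phosphate pH 7.0 + 0.01% (detergent screen) or 0.0001% Triton X-100; 5.3 nM AmpC reagent; cpd preinc 15 min RT; nitrocefin (800 uM stock) to start; A480 q20 s × 4 min; Activity was normalised to no-enzyme and no-compound control wells.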
Hits are given with their value; n = inactive; u = inconclusive; x = not tested or not shown; + = active, no number; [ ] = remark or other dose. Unless noted, calls come from the whole dose curve; as a rule, active = well fitted curve in the direction sought with a large enough effect; inconclusive = small, poorly fitted or top-dose-only effect, or another doubt; inactive = no such curve, though single readings can be large; an effect the other way counts as inactive or inconclusive.

SMILES | AmpC no deterg | Shiga toxin inh | SARS PLP yeast | AMA1 RON2 block | Cycloheximide cs | AmpC inh detg
C=CCn1c(O)c(C(C)=Nc2cccc(C(=O)O)c2)c(=O)[nH]c1=O | n | 62 | n | n | 29 | n
Oc1ccc(N=Nc2ccc3c(c2)OCCO3)c2ncccc12 | n | 95.3 | n | n | 47.6 | n
O=C(Nc1ccccc1)c1ccc(-c2ccc(Br)cc2)o1 | n | 54 | n | n | 38 | u
CC(=O)c1ccc(NC(=O)CSc2nnc(NC(=O)CN3CCOCC3)s2)cc1 | n | 62.4 | n | n | n | n
COc1ccc(NC(=O)CCC2CCCC2)cc1OC | n | 66.9 | n | n | 18.5 | n
Cc1ccc(C)c(NC(=O)c2nc(S(=O)(=O)Cc3ccc(F)cc3)ncc2Cl)c1 | x | x | x | x | x | n
C[C@@H]1CN([C@@H](C)CO)C(=O)CCCn2nncc2CO[C@H]1CN(C)S(=O)(=O)c1ccc2c(c1)OCCCO2 | x | x | x | n | x | x
CC1CCCN(c2ncnc3c2cnn3-c2ccc(F)cc2)C1 (stereo not drawn) | x | x | x | x | x | n
Cc1nc(N)nc(Nc2ccc(Cl)cc2)c1Br | n | 43 | n | n | 34 | n
CCOC(=O)C1C(=O)C=C(c2ccc(C)cc2)CC1c1ccco1 (stereo not drawn) | n | 54 | n | n | 21 | u
COc1cccc(C(=O)N/N=c2\sc3ccccc3n2C)c1 | n | n | n | n | 15 | u
O=C(CC(CC(=O)c1ccccc1)c1ccccc1)c1ccccc1 | n | n | n | n | n | n
CCOC(=O)Cc1csc(N/N=C\c2ccccc2OC)n1 | n | 50.4 | n | n | 23.9 | n
CCc1cccc(NC(=O)c2cc3c(s2)-c2ccccc2OC3)c1 | x | x | x | x | x | n
O=C(NC1CCCCC1)c1ccc2c(c1)N(Cc1ccccc1F)C(=O)c1ccccc1S2 | x | x | x | x | x | n
COc1ccc(Oc2c(-c3ccc(O)cc3O)n[nH]c2C)cc1 | n | n | n | n | n | n
Cc1ccc(/C(N)=N/OC(=O)CSc2ccccc2)cc1 | n | 78.6 | n | n | 59.5 | n
CCC/C=N/O | n | x | n | n | x | n
NS(=O)(=O)c1ccc(NC(=O)CSc2ccc3ccccc3n2)cc1 | n | n | n | n | n | n
Cc1ccc2nc(NC(=O)CN3C(=O)C4CC=CCC4C3=O)sc2c1 (stereo not drawn) | n[11.4 µM] | n | n | n | 14 | u
COc1ccccc1NC(=O)Cn1c(=O)sc2ccccc21 | n | n | n | n | n | u
CCC(=O)Nc1cc(NC(=O)CSc2nnc(C(C)C)n2CC)ccc1C | n | n | n | n | n | n
O=C(O)[C@H]1CCCN1C(=O)c1ccccc1N1C(=O)[C@@H]2Cc3c([nH]c4ccccc34)C(c3cccc(Cl)c3)N2C1=O (stereo partly drawn) | n | n | n | n | n | n
CCOC(=O)CSc1nc2cc(S(=O)(=O)Nc3ccccc3OC)ccc2o1 | n | n | n | n | n | n
CC1(C)CNC(=O)c2sc(NC(=O)c3ccccc3)nc2C1 | n | 109.5 | n | n | 51.1 | n
SMILES | AmpC no deterg | Shiga toxin inh | SARS PLP yeast | AMA1 RON2 block | Cycloheximide cs | AmpC inh detg
CC1(C(=O)Nc2cccc(Oc3ccccc3)c2)CCN1C1Cc2ccccc2C1 (stereo not drawn) | x | x | x | n | x | x
Cc1ccc(-n2c3c(cc(C(=O)NCC(=O)c4ccccc4)c2=O)C(=O)CCC3)cc1 | n | n | n | n | n | n
Cc1oc2cc3oc(=O)c(CCC(=O)NCCCN4CCOCC4)c(C)c3cc2c1C | n | n | n | n | + | n
COc1cn(-c2ccccc2)nc1C(=O)Nc1ccccc1 | n | 82 | n | n | 47 | u
Cc1nc(N/N=C/c2ccc(O)cc2)c2cnn(-c3ccccc3)c2n1 | 16µM | n | n | n | n | n
CCOC(=O)C1=CCC(c2ccc(N(CC)CC)cc2)N(S(=O)(=O)c2ccc(C)cc2)C1c1ccc([N+](=O)[O-])cc1 (stereo not drawn) | x | x | x | n | x | x
Oc1csc(Cc2nc(-c3ccc(-c4ccccc4)cc3)cs2)n1 | n | 53 | n | n | 27 | n
O=C(COC(=O)CNC(=O)c1ccccc1)Nc1ccc(S(=O)(=O)N2CCOCC2)cc1 | n | n | n | n | n | u
COc1cc(OC)c(NC(=O)CN(C)S(=O)(=O)c2ccc3c(c2)CCCC(=O)N3)cc1Cl | x | x | x | x | x | n
COc1cccc(NC(=O)c2ccccc2NC(=O)c2ccncc2)c1 | n | x | n | n | x | x
O=C1CCN(Cc2ccccc2)C(=O)N1c1ccccc1 | n | n | n | n | n | n
Cc1ccnc(NC(=O)c2cc3cc(F)ccc3s2)c1 | n | 83 | n | n | 45 | n
